# From article PMC11062922 (Nature Chemical Biology, 2023)
# Where two headings read alike, the source gives them in different places.
# Key:
# Design in all cases: species or system human, MV4-11 + K-562 + COLO205 + SK-N-BE2 + OVCAR-8
# ACVR1 = settings: read-out: apparent Kd, compound concentrations: 100 nM and 1000 nM (sheet 'Samples'), n = 1
# ACVR2B = settings: read-out: apparent Kd, compound concentrations: 100 nM and 1000 nM (sheet 'Samples'), n = 1
# AKT1 = settings: read-out: apparent Kd; compound concentrations: 100 nM and 1000 nM (sheet 'Samples'), CATDS: 8.7869055703498899E-2; n = 1
# AKT2 = settings: read-out: apparent Kd; compound concentrations: 100 nM and 1000 nM (sheet 'Samples'), CATDS: 9.9123908030557498E-2; n = 1
# DDR2 = settings: read-out: apparent Kd; compound concentrations: 100 nM and 1000 nM (sheet 'Samples'), CATDS: 9.6979339213766697E-2; n = 1
# ERBB3 = settings: read-out: apparent Kd; compound concentrations: 100 nM and 1000 nM (sheet 'Samples'), CATDS: 0.104926252845552; n = 1
# MAP2K1 = settings: read-out: apparent Kd; compound concentrations: 100 nM and 1000 nM (sheet 'Samples'), CATDS: 9.3485581268639997E-2; n = 1
# NCL = settings: read-out: apparent Kd; compound concentrations: 100 nM and 1000 nM (sheet 'Samples'), CATDS: 9.6162289206332394E-2; n = 1
# NNT = settings: read-out: apparent Kd; compound concentrations: 100 nM and 1000 nM (sheet 'Samples'), CATDS: 0.104881561069948; n = 1
# RIOK2 = settings: read-out: apparent Kd; compound concentrations: 100 nM and 1000 nM (sheet 'Samples'), CATDS: 9.3979230016613804E-2; n = 1
# BCR = settings: read-out: apparent Kd, compound concentrations: 100 nM and 1000 nM (sheet 'Samples'), n = 1
# EPHA1 = settings: read-out: apparent Kd; compound concentrations: 100 nM and 1000 nM (sheet 'Samples'), CATDS: 0.10065713248800801; n = 1
# GAK = settings: read-out: apparent Kd, compound concentrations: 100 nM and 1000 nM (sheet 'Samples'), n = 1
# PTK6 = settings: read-out: apparent Kd; compound concentrations: 100 nM and 1000 nM (sheet 'Samples'), CATDS: 9.8392012299874307E-2; n = 1
# RET = settings: read-out: apparent Kd, compound concentrations: 100 nM and 1000 nM (sheet 'Samples'), n = 1
# RIPK2 = settings: read-out: apparent Kd, compound concentrations: 100 nM and 1000 nM (sheet 'Samples'), n = 1
# RIPK3 = settings: read-out: apparent Kd; compound concentrations: 100 nM and 1000 nM (sheet 'Samples'), CATDS: 7.5580251546270003E-2; n = 1
# SIK2 = settings: read-out: apparent Kd; compound concentrations: 100 nM and 1000 nM (sheet 'Samples'), CATDS: 0.152739498183388; n = 1
# ACVR1B = settings: read-out: apparent Kd; compound concentrations:100 nM and 1000 nM (sheet 'Samples'); n = 1
# NQO2 = settings: read-out: apparent Kd; compound concentrations:100 nM and 1000 nM (sheet 'Samples'); n = 1
# PIP4K2C = settings: read-out: apparent Kd, n = 1
# TGFBR1 = settings: read-out: apparent Kd; compound concentrations:100 nM and 1000 nM (sheet 'Samples'); n = 1
# FLT3 = settings: read-out: apparent Kd; compound concentrations: 100 nM and 1000 nM (sheet 'Samples'), CATDS: 5.3612696826146597E-2; n = 1
# FLT4 = settings: read-out: apparent Kd; compound concentrations: 100 nM and 1000 nM (sheet 'Samples'), CATDS: 5.6175855360763499E-2; n = 1
# FRK = settings: read-out: apparent Kd; compound concentrations: 100 nM and 1000 nM (sheet 'Samples'), CATDS: 7.6735011828902105E-2; n = 1
# FYN = settings: read-out: apparent Kd; compound concentrations: 100 nM and 1000 nM (sheet 'Samples'), CATDS: 5.82468241174715E-2; n = 1
# IRAK3 = settings: read-out: apparent Kd; compound concentrations: 100 nM and 1000 nM (sheet 'Samples'), CATDS: 6.2537206863604394E-2; n = 1
# STK11 = settings: read-out: apparent Kd; compound concentrations: 100 nM and 1000 nM (sheet 'Samples'), CATDS: 4.7078768974871503E-2; n = 1
# TGFBR2 = settings: read-out: apparent Kd; compound concentrations: 100 nM and 1000 nM (sheet 'Samples'), CATDS: 0.25024360667503898; n = 1
smiles,measurement,setting,value
COc1ccc(C)c(Nc2ccnc(Nc3ccc(-c4cnc[nH]4)cc3)n2)c1.Cl [GW784041A],potency estimated from few doses,ACVR1; CATDS: 0.125244350144667,1190 nM
same,potency estimated from few doses,ACVR2B; CATDS: 0.106004759644949,1600 nM
same,potency estimated from few doses,AKT1,2370 nM
same,potency estimated from few doses,AKT2,1820 nM
same,potency estimated from few doses,DDR2,1910 nM
same,potency estimated from few doses,ERBB3,1630 nM
same,potency estimated from few doses,MAP2K1,2060 nM
same,potency estimated from few doses,NCL,1940 nM
same,potency estimated from few doses,NNT,1630 nM
same,potency estimated from few doses,RIOK2,2040 nM
Fc1cc(Cl)ccc1Nc1ccnc2cc(-c3ccc(CN4CCCCC4)o3)ccc12 [GW560116X],potency estimated from few doses,ACVR2B; CATDS: 8.5008478980750105E-2,1080 nM
same,potency estimated from few doses,BCR; CATDS: 0.13309110379765501,359 nM
same,potency estimated from few doses,EPHA1,670 nM
same,potency estimated from few doses,GAK; CATDS: 0.10209993083840201,646 nM
same,potency estimated from few doses,PTK6,710 nM
same,potency estimated from few doses,RET; CATDS: 0.106923709019676,577 nM
same,potency estimated from few doses,RIPK2; CATDS: 0.37039480382744999,69.3 nM
same,potency estimated from few doses,RIPK3,1650 nM
same,potency estimated from few doses,SIK2,276 nM
O=C(c1ccc(-c2cc(-c3c[nH]nc3-c3ccccn3)ccn2)cc1)N1CCCC1 [GW792479X],potency estimated from few doses,ACVR1B,270 nM
same,potency estimated from few doses,NQO2,1390 nM
same,potency estimated from few doses,PIP4K2C; compound concentrations:100 nM and 1000 nM (sheet 'Samples'),1650 nM
same,potency estimated from few doses,TGFBR1,118 nM
Cc1ccc(Nc2ccnc(Nc3cccc(C(N)=O)c3)n2)cc1O.Cl [GW575808A],potency estimated from few doses,ACVR1; CATDS: 7.6276409382360397E-2,534 nM
same,potency estimated from few doses,ACVR2B; CATDS: 0.210677427457096,77 nM
same,potency estimated from few doses,BCR; CATDS: 7.0620023573944493E-2,645 nM
same,potency estimated from few doses,FLT3,1450 nM
same,potency estimated from few doses,FLT4,1240 nM
same,potency estimated from few doses,FRK,526 nM
same,potency estimated from few doses,FYN,1100 nM
same,potency estimated from few doses,GAK; CATDS: 5.5943535710341101E-2,1250 nM
same,potency estimated from few doses,IRAK3,894 nM
same,potency estimated from few doses,"PIP4K2C; compound concentrations: 100 nM and 1000 nM (sheet 'Samples'), CATDS: 5.2092814624207201E-2",1610 nM
same,potency estimated from few doses,RET; CATDS: 7.3825490143618097E-2,578 nM
same,potency estimated from few doses,RIPK2; CATDS: 0.18233295125810001,96.9 nM
same,potency estimated from few doses,STK11,2430 nM
same,potency estimated from few doses,TGFBR2,59.4 nM
